Compound activity: PubChem BioAssay, National Center for Advancing Translational Sciences (NCATS)
This is a sample that favours compounds with a hit; in the whole collection about 1% have one here.
gsp antagonist: antagonists of gsp mutant (McCune-Albright syndrome) | AID 624288 | gsp-mutant cells, cAMP HTRF, 30 min | Potency, µM (titrated, usually from 76.9 µM), for the others: at the top dose activity change, negative = inhibition, actives largely listed as inhibitors | hit rate 0.4% among 340,000; calls by dose curve; cell line not stated here;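 further: intracellular cAMP measured with PDE inhibitor Ro 20-1724 present during compound exposure; potency means the concentration at half of the fitted maximal effect; on the % scale 0 is the no-effect control and ±100 the full control effect; nearly all actives have a fitted effect of over 65% in size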
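Measurement of cellular cAMP by homogeneous time-resolved fluorescence following a 30 min compound exposure at 37C. The PDE inhibitor […] was present throughout; the assay buffer was DPBS with 0.05% BSA and 0.005% Tween 20.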
RXFP1 agonist: activates the human relaxin receptor RXFP1 | Q9HBX9 | HEK293T-RXFP1 cAMP TR-FRET, 30 min; response scale: percent of porcine relaxin response, buffer zero | Potency, µM (series often up to 57.5 µM), for inactives: at the highest dose activation, most hits filed as activators | hit rate 0.3% among 370,000; active means well fitted activation curve with a large enough effect; inconclusive means small, poorly fitted or top-dose-only effect; further: potency means the concentration at half of the fitted maximal effect; on the % scale 0 is the no-effect control and ±100 the full control effect; nearly all actives have a fitted effect of over 60% in size
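HEK293T cells stably expressing RXFP1 were pretreated with the PDE4 inhibitor Ro 20174, exposed to compounds for 30 min at 37C, lysed, and cAMP was read by TR-FRET. Data normalized to buffer (basal) and 29 nM porcine relaxin (100%).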
TSHR antagonist: blocks TSH signaling through the human TSH receptor; TSHR-expressing cells, TSH-stimulated cAMP HTRF, 2 h; hits give low values; activity change, negative = inhibition, % at 11.5 µM; hit rate 0.2% among 330,000; AID 504810;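 active means activity change below a set negative limit, meaning inhibition stronger than a set level, cut at about -70% in these data; inconclusive means activity change between two set negative limits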; further: on the % scale 0 is the no-effect control and ±100 the full control effect
Target sequence (P16473 whole entry, looked up): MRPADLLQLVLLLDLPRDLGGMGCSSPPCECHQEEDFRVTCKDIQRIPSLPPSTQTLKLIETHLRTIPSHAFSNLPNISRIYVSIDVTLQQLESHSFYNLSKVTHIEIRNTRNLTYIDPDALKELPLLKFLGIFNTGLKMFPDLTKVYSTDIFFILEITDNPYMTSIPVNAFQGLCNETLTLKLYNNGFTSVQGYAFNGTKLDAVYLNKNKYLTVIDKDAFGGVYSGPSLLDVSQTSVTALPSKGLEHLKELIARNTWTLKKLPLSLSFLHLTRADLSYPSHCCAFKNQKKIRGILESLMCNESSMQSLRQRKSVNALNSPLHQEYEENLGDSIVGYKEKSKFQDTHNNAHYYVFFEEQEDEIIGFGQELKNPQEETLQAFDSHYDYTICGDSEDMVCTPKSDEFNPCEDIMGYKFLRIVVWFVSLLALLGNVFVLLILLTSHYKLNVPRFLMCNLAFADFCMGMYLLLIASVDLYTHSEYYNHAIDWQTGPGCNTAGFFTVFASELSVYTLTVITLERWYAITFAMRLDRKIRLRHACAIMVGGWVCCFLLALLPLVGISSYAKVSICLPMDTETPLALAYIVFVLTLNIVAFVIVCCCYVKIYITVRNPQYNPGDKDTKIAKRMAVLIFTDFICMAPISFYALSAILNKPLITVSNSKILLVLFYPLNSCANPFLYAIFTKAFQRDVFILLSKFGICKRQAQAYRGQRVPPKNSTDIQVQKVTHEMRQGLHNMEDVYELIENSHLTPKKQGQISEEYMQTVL
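Competitive HTRF cAMP read-out (cryptate anti-cAMP antibody, cAMP-d2; 30 min, room temperature) in freshly harvested TSHR cells. Compounds added before TSH at EC80 (4nM final), followed by 2 hours' incubation at 37 deg C.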
gsp ag: agonists of gsp mutant (McCune-Albright syndrome) | gsp mutant cells, cAMP HTRF, 30 min | Potency, µM (top dose mostly 76.9 µM), inactives show at the top dose activation (cAMP increase), hits mostly activators | hit rate 0.13% among 340,000; active means well fitted activation curve with a large enough effect; inconclusive means small, poorly fitted or top-dose-only effect, or another doubt; inactive means no such curve, though single readings can be large or run the other way; cell line not stated here;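 further: phosphodiesterase inhibitor Ro 20-1724 added with compounds to block cAMP breakdown; potency means the concentration at half of the fitted maximal effect; nearly all actives have a fitted effect of over 60% in size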
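Cells stably selected in G418 were plated at 2000/well, grown 16-24 hr, then given compounds in DMSO with the PDE inhibitor […] (300 uM solution added) for 30 min at 37C; cAMP was read by HTRF.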
RXFP1 antag: antagonists of human relaxin receptor RXFP1; Q9HBX9; HEK293-RXFP1, relaxin-stimulated cAMP HTRF, 30 min; hits give low values; activity change, negative = inhibition, % at 57.5 µM; hit rate 0.59% among 350,000; AID 1259400;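 active means activity change of -60% or lower, but not beyond a set lower limit; inconclusive means change between -60% and -40%, or beyond the set limit; inactive means change above -40%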; further: on the % scale 0 is the no-effect control and ±100 the full control effect
Numbers without * were called inactive; ! = not confirmed by another sample; [ ] = remark or other dose.

What do the screens show for `Cc1ccc(/C=C2\SC(=S)N(CCC(=O)NNC(=O)c3ccncc3)C2=O)cc1`?
gsp antagonist: 39.8µM*; RXFP1 agonist: -3.5%; TSHR antagonist: 29.7; gsp ag: -8.2%[15.4 µM]; RXFP1 antag: -5.3

How did CCOC(=O)c1c(-c2ccccc2)oc2ccc(OCC(O)CNCCN(C)C)cc12 (stereo not drawn) do in these assays?
gsp antagonist: 13.4%; RXFP1 agonist: -0.1%; TSHR antagonist: 19.2; gsp ag: 8.2%[15.4 µM]; RXFP1 antag: -100.3*

What do the screens show for `CC1CCc2c(sc(NC(=O)CCCOc3ccc(C(C)(C)C)cc3)c2C(N)=O)C1` (stereo not drawn)?
RXFP1 agonist: 0.3%

Results for CSc1nnc2c3ccccc3n(CCc3ccccc3)c2n1 ?
gsp antagonist: inconclusive; RXFP1 agonist: 0.8%; TSHR antagonist: -1.8; gsp ag: inconclusive; RXFP1 antag: 7.2

How did COC(=O)CN1C(=O)COc2ccc(S(=O)(=O)N3CCCC3)cc21 do in these assays?
gsp antagonist: -0.4%; RXFP1 agonist: -0.9%; TSHR antagonist: -134.6*; gsp ag: -10.5%; RXFP1 antag: 15.0

What do the screens show for `CCC(C(=O)OCCN1CCOC(c2ccccc2)C1C)c1ccccc1` (stereo not drawn)?
RXFP1 antag: -37.5

Results for Cc1cc(C(=O)NCCN2C(=O)S/C(=C\c3cccs3)C2=O)ccc1[N+](=O)[O-] ?
gsp antagonist: 25.1µM*; RXFP1 agonist: 1.1%; TSHR antagonist: -9.3; gsp ag: 5.4%; RXFP1 antag: -3.7

How did COc1ccc(N2CCN(CC(=O)c3ccc(Cl)cc3)CC2)cc1 do in these assays?
gsp antagonist: -5.6%; RXFP1 agonist: -3.5%; TSHR antagonist: 4.9; gsp ag: 1.7%; RXFP1 antag: -20.9

What do the screens show for `Cc1cc2oc(C(=O)Nc3ccc(S(=O)(=O)Nc4onc(C)c4C)cc3)cc(=O)c2cc1C`?
RXFP1 agonist: -3.2%; RXFP1 antag: -1.8

What do the screens show for `CCC(Sc1nc2cc3c(cc2c(=O)n1CCCCCC(=O)NCc1ccc2c(c1)OCO2)OCO3)C(=O)NCCCOC` (stereo not drawn)?
RXFP1 agonist: 0.4%; RXFP1 antag: -112.8*

How did O=C(Nc1ccc(N2CCCCC2)cc1)c1ccccn1 do in these assays?
gsp antagonist: -8.9%; RXFP1 agonist: 0.8%; TSHR antagonist: -6.1; gsp ag: inconclusive; RXFP1 antag: -72.1*

How did Cc1cc(C)c2nc(N(Cc3cccnc3)C(=O)c3ccc(S(=O)(=O)N(C)C)cc3)sc2c1 do in these assays?
RXFP1 agonist: 2.2%; RXFP1 antag: -14.5

Results for CCC(=O)OCCNc1cc(Sc2nccn2C)c2nonc2c1[N+](=O)[O-] ?
gsp antagonist: -20.1%; RXFP1 agonist: 5.6%; TSHR antagonist: -96.9*; gsp ag: -24.5%; RXFP1 antag: -90.1*

How did Cc1cc(C)c(O)c(-c2n[nH]c3c2C(c2cccc(O)c2)N(Cc2ccco2)C3=O)c1 (stereo not drawn) do in these assays?
gsp antagonist: -19.5%; RXFP1 agonist: -1.8%; TSHR antagonist: 7.7; gsp ag: -19.4%; RXFP1 antag: -80.5*

How did O=C(Nc1ccccc1)c1cnc(N2CCCCC2)c2ccccc12 do in these assays?
RXFP1 agonist: 6.0%; RXFP1 antag: -68.3*

What do the screens show for `CCCOc1ccc(C(=O)Nc2ccc3oc(-c4ccc(N(C)C)cc4)nc3c2)cc1`?
RXFP1 agonist: 3.16µM*; RXFP1 antag: 5.3

What do the screens show for `Cc1ccccc1N/N=C/c1sc(=O)n(Cc2cccc(C(=O)O)c2)c1Cl`?
gsp antagonist: inconclusive; RXFP1 agonist: -2.4%; TSHR antagonist: -44.8; gsp ag: inconclusive; RXFP1 antag: -72.7*

Results for CC(C)(C)c1cc(C=O)cc(C(C)(C)C)c1O ?
RXFP1 antag: -19.8

How did CN1CCN(c2ccccc2NC(=O)c2ccc(-c3ccccc3)cc2)CC1 do in these assays?
gsp antagonist: 50.1µM*; RXFP1 agonist: 0.4%; TSHR antagonist: -0.4; gsp ag: 12.4%; RXFP1 antag: -15.4

Results for CC1=C(SCc2ccccc2)C(=O)c2ccccc2C1=O ?
gsp antagonist: -11.6%; gsp ag: 11.2µM*; RXFP1 antag: inconclusive

How did Cc1ccc(C(=O)c2oc3ccccc3c2NC(=O)c2cc(-c3ccccc3)on2)cc1F do in these assays?
RXFP1 agonist: 1.9%

How did CC1CCN(C(=O)CSc2nc3c([nH]c4ccccc43)c(=O)n2-c2ccccc2)CC1 do in these assays?
RXFP1 agonist: 3.7%; RXFP1 antag: -2.0

What do the screens show for `OC(COC(c1ccc(F)cc1)c1ccc(F)cc1)CN1CCc2ccccc2C1` (stereo not drawn)?
gsp antagonist: 3.8%; RXFP1 agonist: -3.0%; TSHR antagonist: -11.7; gsp ag: -56.1%; RXFP1 antag: -62.2*

What do the screens show for `CNc1ncnc(Sc2nc(N)nc3nc[nH]c23)c1[N+](=O)[O-]`?
gsp antagonist: 1.0%; gsp ag: inconclusive; RXFP1 antag: 9.0

How did COc1ccc(CCN2C(=O)/C(=C\c3ccco3)SC2=S)cc1OC do in these assays?
gsp antagonist: -4.3%; RXFP1 agonist: -0.3%; TSHR antagonist: 12.5; gsp ag: 4.6%; RXFP1 antag: -77.4*

Results for CC(=O)N1N=C(c2cccs2)CC1c1cc2cc(C)ccc2nc1Cl (stereo not drawn) ?
gsp antagonist: 50.1µM*; RXFP1 agonist: 6.9%; TSHR antagonist: 8.2; gsp ag: -36.9%; RXFP1 antag: 1.7

Results for CCOc1ccc(NC(=O)c2nc(S(=O)(=O)Cc3ccccc3F)ncc2Cl)cc1 ?
RXFP1 agonist: 3.0%; RXFP1 antag: inconclusive

How did COc1ccc(C(=O)NCC(c2cccnc2)N2CCN(c3ccc(F)cc3)CC2)cc1 (stereo not drawn) do in these assays?
RXFP1 agonist: 0.6%; RXFP1 antag: -8.3

How did CCc1nc2ccc(C(=O)NCc3ccc(OC)c(OC)c3)cc2nc1CC do in these assays?
RXFP1 agonist: 5.5%; RXFP1 antag: -12.9

What do the screens show for `Nc1nonc1-n1nnc(C(=O)N/N=C/c2ccc(Br)cc2)c1-c1ccc2c(c1)OCO2`?
gsp antagonist: inconclusive; RXFP1 agonist: 0.2%; TSHR antagonist: -14.0; gsp ag: 18.2%; RXFP1 antag: inconclusive

Results for Cc1cn2c(=O)cc(COC(=O)c3cccc(NC(=O)c4ccc(C(C)(C)C)cc4)c3)nc2s1 ?
RXFP1 agonist: -1.5%; RXFP1 antag: -18.6

What do the screens show for `O=C(Nc1ccc(S(=O)(=O)N2CCOCC2)cc1)c1cc(Cl)ccc1NS(=O)(=O)c1ccc(Cl)s1`?
RXFP1 antag: -34.4

What do the screens show for `Cc1cccn2c(=O)c3cc(C(=O)NC(C)C)n(C)c3nc12`?
RXFP1 agonist: -1.5%; RXFP1 antag: -3.3

Results for Cn1c(=O)c2cc(C(=O)Nc3cccc(C#N)c3)sc2c2ccccc21 ?
RXFP1 agonist: 1.6%; RXFP1 antag: -15.7
